Test results from PubChem BioAssay (Tox21).
Records with an inconclusive call do not appear. Activity calls are given as the source filed them. Unless noted, calls come from the whole dose curve.

Assays:
[1] = Nuclear factor erythroid 2-related factor 2/antioxidant responsive element (Nrf2/ARE) small molecule agonists: qHTS cell viability counter screen in human keratinocytes (AID 1919968; active = well fitted curve in the direction sought with a large enough effect in the repeat runs; an effect the other way counts as inactive or inconclusive; note: nearly all actives have a fitted effect of over 55% in size)
Summary of the method: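 Cells of the KeratinoSens line were plated at 1,500 per well and left for 5 h before compound transfer from DMSO stocks. After a 23 h incubation (37 C, 5% CO2), CellTiter-Fluor was added. Signal was taken as fluorescence intensity 1 h later.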

[2] = Nuclear factor erythroid 2-related factor 2/antioxidant responsive element (Nrf2/ARE) small molecule agonists: luciferase reporter gene qHTS assay in human keratinocytes (AID 1919969); note: nearly all actives have a fitted effect of over 35% in size
[3] = molecular target: Gonadotropin-releasing hormone receptor (Homo sapiens) (UniProt P30968); experiment: Human gonadotropin-releasing hormone receptor (GnRHR) small molecule agonists, calcium flux assay in GnRHR-HEK293 cells (AID 1920063); note: nearly all actives have a fitted effect of over 35% in size
Gonadotropin-releasing hormone receptor (Homo sapiens), sequence (P30968 whole entry, looked up): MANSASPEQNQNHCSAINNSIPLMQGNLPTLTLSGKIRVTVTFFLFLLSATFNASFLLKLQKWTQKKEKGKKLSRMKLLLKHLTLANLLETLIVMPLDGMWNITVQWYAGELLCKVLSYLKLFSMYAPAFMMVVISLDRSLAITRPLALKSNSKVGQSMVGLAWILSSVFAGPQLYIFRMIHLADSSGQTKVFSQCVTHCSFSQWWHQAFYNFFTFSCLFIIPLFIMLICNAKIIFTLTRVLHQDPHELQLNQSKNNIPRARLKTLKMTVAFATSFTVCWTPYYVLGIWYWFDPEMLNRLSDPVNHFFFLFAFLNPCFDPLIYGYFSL
Summary of the method: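 Compounds dissolved in DMSO are pin-transferred onto dye-loaded GnRHR-HEK293 cells, which were seeded 18 h before at 37 C/5% CO2. Calcium signal is read as fluorescence intensity at 1 s intervals for 3 min.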

[4] = molecular target: KiSS-1 receptor (Homo sapiens) (UniProt Q969F8); experiment: Human kisspeptin (KISS1R) small molecule agonists, calcium flux assay in KISS1R-HEK293 cells (AID 1920064; active = well fitted curve in the direction sought with a large enough effect in the repeat runs; an effect the other way counts as inactive or inconclusive)
KiSS-1 receptor (Homo sapiens), sequence (Q969F8 whole entry, looked up): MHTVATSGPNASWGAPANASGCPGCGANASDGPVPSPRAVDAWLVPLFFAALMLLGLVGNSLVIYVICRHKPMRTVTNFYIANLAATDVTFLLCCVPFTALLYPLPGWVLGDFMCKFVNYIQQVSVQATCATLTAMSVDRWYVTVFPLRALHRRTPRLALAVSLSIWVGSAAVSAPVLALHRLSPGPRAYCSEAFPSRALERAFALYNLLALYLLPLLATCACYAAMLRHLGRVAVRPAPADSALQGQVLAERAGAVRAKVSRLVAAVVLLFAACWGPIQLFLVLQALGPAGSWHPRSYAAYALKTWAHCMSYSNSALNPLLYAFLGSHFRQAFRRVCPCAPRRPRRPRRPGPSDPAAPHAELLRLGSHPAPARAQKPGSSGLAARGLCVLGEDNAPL
Summary of the method: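 Cell line: HEK293, stable human KISS1R. Dye loading 1 h at 37 C after 18 h culture. Read: kinetic fluorescence, 480/540 nm, 3 min at 1 s intervals.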

[5] = G protein-coupled receptor (GPCR) small molecule agonists, calcium flux assay: HEK293 wild type cell line counter screen (AID 1920065)
Summary of the method: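 Tox21 10K compounds, 15 concentrations each in triplicate, pin-transferred in DMSO onto dye-loaded cells; kinetic read at 480/540 nm for 3 min, 1 s intervals.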

[6] = p53 small molecule agonists, cell-based qHTS assay with human liver microsomes (AID 1963577)
Summary of the method: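 Fluorescence of the beta-lactamase reporter in p53RE-bla cells, detected with LiveBLAzer substrate (2 h, room temperature, dark), served as the read-out after 16 h compound exposure at 37 C with human liver microsomes and NADPH, each 0.5 mg/mL final.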

[7] = p53 small molecule agonists, cell-based qHTS assay with rat liver microsomes (AID 1963578)
Summary of the method: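 Cells carrying a p53 response element–beta-lactamase reporter were plated and rested 5 h, then dosed with compound in DMSO plus rat liver microsomes and NADPH, each at 0.5 mg/mL final. After 16 h at 37 C, LiveBLAzer substrate was added for 2 h.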

[8] = p53 small molecule agonists, cell-based qHTS assay with human liver microsomes: qHTS cell viability counter screen (AID 1963579); note: nearly all actives have a fitted effect of over 45% in size
Summary of the method: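 Cytotoxicity counter screen: p53RE-bla, 4,000 cells/well; 5 h settle, 37 C/5% CO2; cpd + HLM 0.5 mg/mL + NADPH 0.5 mg/mL (final); 16 h, 37 C; CellTiter-Glo, 30 min RT, luminescence.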

[9] = p53 small molecule agonists, cell-based qHTS assay with rat liver microsomes: qHTS cell viability counter screen (AID 1963580); note: nearly all actives have a fitted effect of over 45% in size
Summary of the method: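 Luminescent ATP readout (CellTiter-Glo, 30 min at room temperature) reports viability of p53RE-bla HCT-116 cells after 16 h at 37 C with test compounds under metabolic activation by rat liver microsomes and NADPH at 0.5 mg/mL final each.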

[10] = p53 small molecule agonists, cell-based qHTS assay: qHTS cell viability counter screen (AID 1963581); note: nearly all actives have a fitted effect of over 45% in size
Summary of the method: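 ATP content measured by luminescence in HCT-116 p53RE-bla cells treated 16 h at 37 C, same wells as the reporter screen.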

[11] = p53 small molecule agonists, cell-based qHTS assay (AID 1963582; active = well fitted activation curve with a large enough effect in the signal ratio in the repeat runs, not every such curve was filed as active; the % refers to the signal ratio)
Summary of the method: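 16 h compound exposure (37 C) of p53 response element–bla cells, preceded by 5 h recovery at 37 C/5% CO2; read-out via LiveBLAzer B/G FRET substrate, 2 h RT, fluorescence intensity.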

[12] = molecular target: 5-hydroxytryptamine receptor 2A (Homo sapiens) (UniProt P28223); experiment: 5-hydroxytryptamine receptor 2A (HTR2A) small molecule antagonists, cell-based qHTS assay (AID 1963586); note: nearly all actives have a fitted effect of over 45% in size
5-hydroxytryptamine receptor 2A (Homo sapiens), sequence (P28223 whole entry, looked up): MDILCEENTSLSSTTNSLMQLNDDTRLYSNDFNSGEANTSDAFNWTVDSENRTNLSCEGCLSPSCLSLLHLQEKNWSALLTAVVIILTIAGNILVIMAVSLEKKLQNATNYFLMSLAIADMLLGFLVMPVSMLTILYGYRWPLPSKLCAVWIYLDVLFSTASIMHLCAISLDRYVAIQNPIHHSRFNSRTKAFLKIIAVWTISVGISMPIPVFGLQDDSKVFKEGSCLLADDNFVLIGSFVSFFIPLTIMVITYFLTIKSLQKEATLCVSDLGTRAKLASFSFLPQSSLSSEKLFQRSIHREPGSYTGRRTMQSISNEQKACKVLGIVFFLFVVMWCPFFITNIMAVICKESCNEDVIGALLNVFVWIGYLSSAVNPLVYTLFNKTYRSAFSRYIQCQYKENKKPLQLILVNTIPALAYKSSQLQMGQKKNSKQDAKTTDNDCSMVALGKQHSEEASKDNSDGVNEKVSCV
Summary of the method: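 CHO cells stably expressing human HTR2A were plated for 18 h at 37 C, then loaded with calcium dye for 1 h. Compounds were preincubated 5 min at room temperature before DOI (4 nM solution) was added. Kinetic fluorescence was read for 3 min.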

[13] = molecular target: 5-hydroxytryptamine receptor 2A (Homo sapiens) (UniProt P28223); experiment: 5-hydroxytryptamine receptor 2A (HTR2A) small molecule agonists, cell-based qHTS assay (AID 1963587); note: nearly all actives have a fitted effect of over 30% in size
Summary of the method: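 HTR2A-CHO cells, plated 18 h at 37 C/5% CO2, dye-loaded 1 h at 37 C; compounds in DMSO added by pin tool (agonist mode). Intracellular calcium flux read as kinetic fluorescence on FDSS over 2 min at 1 s intervals.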

[14] = molecular target: Muscarinic acetylcholine receptor M1 (Homo sapiens) (UniProt P11229); experiment: Cholinergic receptor muscarinic 1 (CHRM1) small molecule antagonists, cell-based qHTS assay (AID 1963588); note: nearly all actives have a fitted effect of over 40% in size
Muscarinic acetylcholine receptor M1 (Homo sapiens), sequence (P11229 whole entry, looked up): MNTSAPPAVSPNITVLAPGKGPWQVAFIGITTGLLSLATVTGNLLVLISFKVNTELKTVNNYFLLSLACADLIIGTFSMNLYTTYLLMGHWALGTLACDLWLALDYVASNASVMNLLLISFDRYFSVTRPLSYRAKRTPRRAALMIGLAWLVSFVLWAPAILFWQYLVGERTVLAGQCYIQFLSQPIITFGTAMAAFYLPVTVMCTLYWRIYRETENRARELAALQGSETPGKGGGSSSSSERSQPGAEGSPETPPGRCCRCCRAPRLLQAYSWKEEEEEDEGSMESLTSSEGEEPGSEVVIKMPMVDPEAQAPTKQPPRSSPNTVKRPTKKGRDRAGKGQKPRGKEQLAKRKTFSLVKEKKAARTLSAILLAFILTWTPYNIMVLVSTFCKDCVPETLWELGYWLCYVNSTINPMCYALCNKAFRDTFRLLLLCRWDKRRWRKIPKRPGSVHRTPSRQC
Summary of the method: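 Compounds were tested at 15 concentrations in three independent runs. Dye-loaded CHRM1-CHO cells were exposed 5 min at room temperature before stimulation by acetylcholine added at 50nM. Intracellular calcium was read kinetically on FDSS for 3 min.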

[15] = molecular target: Muscarinic acetylcholine receptor M1 (Homo sapiens) (UniProt P11229); experiment: Cholinergic receptor muscarinic 1 (CHRM1) small molecule agonists, cell-based qHTS assay (AID 1963589); note: nearly all actives have a fitted effect of over 35% in size
Summary of the method: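 Homogeneous fluorescence calcium flux, agonist mode. Human M1-expressing CHO cells; compound dosed at 15 concentrations, three independent runs; signal sampled every 1 sec.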

[16] = cAMP Responsive Elements (CRE) small molecule agonists, cell-based qHTS assay (AID 1963590)
Summary of the method: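 HEK 293T cells stably bearing CRE-bla were plated at 2,000 cells per well and rested 18 h. Compounds, positive controls or DMSO were added for 3 h at 37 C. LiveBLAzer B/G substrate was then loaded for 2 h at room temperature.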

[17] = cAMP Responsive Elements (CRE) small molecule antagonists, cell-based qHTS assay (AID 1963591; active = well fitted inhibition curve with a large enough effect in the signal ratio in the repeat runs, not every such curve was filed as active; the % refers to the signal ratio)
Summary of the method: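 First, CRE-bla HEK293T cells settled 18 h at 37 C. Next, compound and 0.25 uM final NKH477 were applied for 3 h. Last, LiveBLAzer B/G substrate was loaded for 2 h at room temperature.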

[18] = molecular target: Beta-2 adrenergic receptor (Homo sapiens) (UniProt P07550); experiment: Adrenergic beta2 receptor (ADRB2) small molecule antagonists, cell-based qHTS assay (AID 1963592); note: series mostly up to about 92 µM; nearly all actives have a fitted effect of over 50% in size
Beta-2 adrenergic receptor (Homo sapiens), sequence (P07550 whole entry, looked up): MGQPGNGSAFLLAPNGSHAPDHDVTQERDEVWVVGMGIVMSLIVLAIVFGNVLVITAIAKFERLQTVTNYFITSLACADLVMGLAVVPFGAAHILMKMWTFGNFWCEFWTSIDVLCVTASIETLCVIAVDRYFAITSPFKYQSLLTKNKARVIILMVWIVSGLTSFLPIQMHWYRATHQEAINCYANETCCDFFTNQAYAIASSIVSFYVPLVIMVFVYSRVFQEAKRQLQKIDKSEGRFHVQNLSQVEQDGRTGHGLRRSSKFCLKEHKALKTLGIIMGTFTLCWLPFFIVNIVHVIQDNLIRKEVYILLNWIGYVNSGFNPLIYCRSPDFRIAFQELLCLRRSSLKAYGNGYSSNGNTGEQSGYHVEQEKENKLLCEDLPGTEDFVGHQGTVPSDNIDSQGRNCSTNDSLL
Summary of the method: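 Assay format: CHO-ADRB2 cells, 18-20hr seeding at 37C/5% CO2, then compound plus 1nM isoproterenol agonist mix for 0.5hr RT. Homogeneous time-resolved fluorescence cAMP detection after 1hr, expressed as 665/615 nm ratio.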

[19] = molecular target: D(2) dopamine receptor (Homo sapiens) (UniProt P14416); experiment: Dopamine D2 receptor (DRD2) small molecule antagonists, cell-based qHTS assay (AID 1963595; active = well fitted inhibition curve with a large enough effect in the signal ratio in the repeat runs, with a control signal flat; the % refers to the signal ratio)
D(2) dopamine receptor (Homo sapiens), sequence (P14416 whole entry, looked up): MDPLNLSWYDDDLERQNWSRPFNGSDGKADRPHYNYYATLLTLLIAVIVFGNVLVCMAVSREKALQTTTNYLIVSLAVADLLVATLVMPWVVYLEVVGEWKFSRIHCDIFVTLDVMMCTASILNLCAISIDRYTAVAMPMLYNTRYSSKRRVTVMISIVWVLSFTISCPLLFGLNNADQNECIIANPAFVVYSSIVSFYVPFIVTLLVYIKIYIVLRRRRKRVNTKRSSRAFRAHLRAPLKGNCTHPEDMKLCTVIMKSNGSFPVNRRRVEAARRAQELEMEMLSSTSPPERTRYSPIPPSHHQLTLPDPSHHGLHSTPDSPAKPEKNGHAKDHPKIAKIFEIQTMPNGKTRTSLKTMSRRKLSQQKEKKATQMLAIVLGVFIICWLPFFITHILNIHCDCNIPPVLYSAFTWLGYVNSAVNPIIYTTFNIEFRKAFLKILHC
Summary of the method: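 HEK293 cells stably expressing DRD2 were preincubated with 0.1 mM Ro20-1724, then with compound for 10 min at room temperature. Cells were stimulated with 200 nM NKH477 plus 12 nM quinpirole for 30 min, and cAMP was read by HTRF.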

[20] = molecular target: D(2) dopamine receptor (Homo sapiens) (UniProt P14416); experiment: Dopamine D2 receptor (DRD2) small molecule agonists, cell-based qHTS assay (AID 1963594); note: nearly all actives have a fitted effect of over 35% in size
Summary of the method: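 HEK293 cells stably expressing DRD2 were cultured 24 h at 37 C, then given Ro20-1724 (0.1 mM final) and compounds for 10 min at room temperature. NKH477 (200nM) was then added for 30 min. cAMP was read by HTRF.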

Measured: Potency

Cc1ccc(-c2nc3ccc(C)cn3c2CC(=O)N(C)C)cc1
not listed: [20]
inactive: all other assays above

Cc1ccc2c(C)cccc2c1
inactive: all assays above

COC[C@@H](NC(C)=O)C(=O)NCc1ccccc1
inactive: all assays above

CCOc1nc(F)cc2nc(S(=O)(=O)Nc3c(Cl)cccc3Cl)nn12
not listed: [19]
inactive: all other assays above

CCC(=O)c1ccccc1
not listed: [20]
inactive: all other assays above

CCOC(=O)N(C)N=O
inactive: all assays above

CC1COC2(c3ccccc3Cl)c3cc(Cl)ccc3NC(=O)CN12 (stereo unspecified)
not listed: [20]
inactive: all other assays above

C=C(C#N)CCC#N
inactive: all assays above
